This passage reports outcome and AC50 results from PubChem BioAssay (EPA / NIEHS).

Assay [1] in a line: APR_HepG2_CellCycleArrest_24hr: Apredica 24-hour HepG2 Assay for Cell Cycle Arrest (AID 2282905).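 Also: cell cycle arrest scored as ratio of 2N to 4N nuclear DNA content.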 The conditions noted are these: imaging, actives raise or lower the signal. The essentials:
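HepG2 cells were exposed to compounds at 0.39–200 uM (ten concentrations, duplicate) in 0.5% v/v DMSO for 24 hr. After formaldehyde fixation and Triton permeabilization, Hoechst 33342-stained nuclei were imaged at 20x; DNA content was quantified, with bidirectional fitting against DMSO.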

Assay [2] in a line: APR_HepG2_StressKinase_1hr: Apredica 1-hour HepG2 Assay for Stress Kinase (AID 2282906). The conditions noted are these: HepG2 stress kinase (phospho-c-Jun) imaging, actives raise or lower the signal. Summed up: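 HepG2 cells dosed 0.39-200 uM (0.5% DMSO) for 1 h, then formaldehyde-fixed. Stress kinase read by phospho-c-Jun immunofluorescence using high-content imaging; bidirectional fit vs DMSO.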

Assay [3] in a line: APR_HepG2_NuclearSize_24hr: Apredica 24-hour HepG2 Assay for Nuclear Size (AID 2282907). To be noted: high-content imaging, actives raise or lower the signal. The essentials:
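HepG2 human liver cells were exposed for 24 hr to compounds at 0.39–200 uM (ten concentrations, duplicate) in 0.5% v/v DMSO. They were then formaldehyde-fixed, Triton-permeabilized and Hoechst 33342-stained, and nuclear diameter was imaged at 20x. Bidirectional fits were made against DMSO.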

The nature of assay [4]: APR_HepG2_CellLoss_24hr: Apredica 24-hour HepG2 Assay for Cell Loss (AID 2282908).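 As to AC50: fit in both directions so a hit may be cell loss or gain.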 To be noted: high-content imaging. The essentials: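 Compounds were tested at 0.39–200 uM in duplicate with 0.5% v/v DMSO final. Cells were then fixed in 3.7% formaldehyde, Hoechst 33342 nuclei were imaged at 20x by HCS, and cell number was fitted bidirectionally against DMSO.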
Assay [5] in a line: APR_HepG2_MicrotubuleCSK_24hr: Apredica 24-hour HepG2 Assay for Microtubule CSK Stabilty (AID 2282909). To be noted: HepG2 microtubule cytoskeleton imaging, actives raise or lower the signal. The essentials: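 HepG2 cells exposed 24 h to compounds at 0.39–200 uM (duplicate, 0.5% v/v DMSO final), then fixed, permeabilized and immunostained for alpha-tubulin with Hoechst 33342. Cytoskeleton imaged at 20x; bidirectional fit versus DMSO baseline.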

The nature of assay [6]: APR_HepG2_MitoticArrest_24hr: Apredica 24-hour HepG2 Assay for Mitotic Arrest (AID 2282910). The conditions noted are these: high-content imaging, actives raise or lower the signal. The essentials:
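HepG2 human liver cells were exposed to compounds at 0.39–200 uM (10 concentrations, duplicate) in 0.5% v/v DMSO for 24 hr, then fixed and immunostained for phospho-histone H3 with Hoechst 33342. Mitotic arrest came from HCS fluorescent imaging, fitted bidirectionally against DMSO.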

Assay [7] is described as follows: APR_HepG2_MitoMembPot_24hr: Apredica 24-hour HepG2 Assay for Mitochondrial Membrane Potential (AID 2282911). To be noted: imaging, actives raise or lower the signal. Summed up: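 HepG2 cells exposed 24 h to 0.39–200 uM compounds in duplicate, 0.5% v/v DMSO final. MitoTracker Red CMXRos 250 nM loaded 30 min before formaldehyde fixation; high-content imaging at 20x, bidirectional fit versus DMSO.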

Assay [8] is described as follows: APR_HepG2_MitoMass_24hr: Apredica 24-hour HepG2 Assay for Mitochondrial Mass (AID 2282912). The conditions noted are these: high-content imaging, actives raise or lower the signal. The essentials: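 Human HepG2 liver cells were exposed for 24 hr to compounds at 0.39–200 uM (duplicates, 0.5% v/v DMSO final). They were stained live with 250 nM MitoTracker Red CMXRos for 30 min, fixed in 3.7% formaldehyde, and imaged by HCS fluorescence; signals were fitted bidirectionally against DMSO.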

A short description of assay [9]: APR_HepG2_p53Act_24hr: Apredica 24-hour HepG2 Assay for p53 Activation (AID 2282913).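 Also: p53 protein immunofluorescence averaged per cell in HepG2 with Hoechst nuclei.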 The conditions noted are these: high-content imaging, actives raise or lower the signal. Summed up:
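HepG2 cells exposed 24 h to compounds at 0.39–200 uM in duplicate, 0.5% v/v DMSO final; fixed, permeabilized, stained with anti-p53 antibody and Hoechst 33342; fluorescence imaging; bidirectional curve fit versus DMSO.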

Assay [10] can be described thus: APR_HepG2_CellCycleArrest_72hr: Apredica 72-hour HepG2 Assay for Cell Cycle Arrest (AID 2282914). To be noted: high-content imaging, actives raise or lower the signal. The essentials: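 HepG2 cells exposed 72 h in duplicate to 0.39–200 uM compound, 0.5% DMSO final. Formaldehyde-fixed, Hoechst 33342-stained nuclei imaged at 20x, six fields per well; DNA content per valid cell quantified by cell-cycle image analysis, bidirectional fit versus DMSO.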

SMILES strings stand for the structures. “And” between values parts separate entries of the source, which are not always exact repeats. Identical values can stand only once. More than one record can exist for a structure, and the calls need not agree. The source made the active and inactive calls. The calls were made as follows: active = hit-call score of the fitted dose curve at least 0.9, where 1 is the maximum; inactive = score below 0.9.

Take `O=C(O)C(F)(F)C(F)(F)C(F)(F)C(F)(F)C(F)(F)C(F)(F)C(F)(F)F`: the call in assay [1], in assay [2], in assay [3], in [4], in assay [5] and in assay [6] was inactive. The outcome in assay [7], in assay [8], in [9] and in [10] was inactive.

Usually AC50 stands for the concentration giving half of the maximal activity seen. On to `CC(C)(C)C(O)C(Oc1ccc(Cl)cc1)n1cncn1` (stereo not drawn), for which the AC50 in assay [1] is 97.1 µM (active) and 78.4 µM (active); in [10], 105 µM (active) and 88.3 µM (active) and 39.4 µM (active). Also, the compound was called inactive in assay [1], in assay [2], in assay [3], in assay [4], in assay [5] and in assay [6]. For the same compound, the compound was classed as inactive in assay [7], in assay [8], in assay [9] and in assay [10].

On to `C[C@H]1[C@H](c2ccc(Cl)cc2)SC(=O)N1C(=O)NC1CCCCC1`, for which the call in assay [1], in assay [2], in assay [3], in [4], in assay [5] and in assay [6] was inactive. For the same compound, the outcome in assay [7], in assay [8], in assay [9] and in assay [10] was inactive.

Take `CC(C)(C)C(O)/C(=C\c1ccc(Cl)cc1Cl)n1cncn1` (stereo not drawn): the outcome in assay [1], in [2], in assay [3], in assay [4], in [5] and in assay [6] was inactive. Also, the call in [7], in assay [8], in assay [9] and in assay [10] was inactive.

Take `Oc1ccc(Cl)cc1Cc1ccccc1`: the AC50 in [1] is 102 µM (active) [middle of 4 runs]; in assay [2], 77.4 µM (active); in assay [4], 77.3 µM (active) [middle of 6 runs]; in [5], 34.7 µM (active) and 79.9 µM (active) and 97.3 µM (active); in assay [6] it was 43.1 µM (active) and 76.7 µM (active) and 54 µM (active); in [8], 47.2 µM (active) and 157 µM (active) and 159 µM (active). Besides, the AC50 is 80.5 µM (active) and 50.5 µM (active) in [9]; 86.3 µM (active) [middle of 4 runs] in assay [10]. Also, the outcome in assay [1], in assay [3], in assay [4], in [5], in assay [6] and in assay [7] was inactive. Also, the outcome in assay [8], in assay [9] and in assay [10] was inactive.

Regarding `COc1nn(CSP(=S)(OC)OC)c(=O)s1`, the outcome in [1], in assay [2], in assay [3], in [4], in assay [5] and in assay [6] was inactive. For the same compound, the result in [7], in assay [8], in [9] and in [10] was inactive.

With `O=S(=O)(O)C(F)(F)C(F)(F)C(F)(F)C(F)(F)C(F)(F)C(F)(F)C(F)(F)C(F)(F)F`, the compound was called inactive in assay [1], in [2], in [3], in assay [5], in [7] and in assay [8]. In addition, the compound was classed as inactive in assay [9] and in assay [10]. Moreover, the AC50 was 63.8 µM (active) in assay [3]; 122 µM (active) [middle of 5 runs] in assay [4]; 113 µM (active) in assay [5]; 106 µM (active) [middle of 5 runs] in [6]; 116 µM (active) [middle of 4 runs] in assay [8]; 111 µM (active) [middle of 4 runs] in assay [9].

`CNC(=O)Oc1ccccc1OC(C)C`: the compound was classed as inactive in [1], in [2], in [3], in assay [4], in [5] and in assay [6]. Also, the compound was called inactive in assay [7], in [8], in assay [9] and in [10].

For `CCc1ccc(C(=O)NN(C(=O)c2cc(C)cc(C)c2)C(C)(C)C)cc1`, the outcome in assay [1], in assay [2], in [3], in assay [4], in assay [5] and in assay [6] was inactive. Further, the compound was classed as inactive in assay [7], in [8], in [9] and in assay [10].

Take `CC[C@H](C)[C@H]1O[C@]2(C=C[C@@H]1C)C[C@@H]1C[C@@H](C/C=C(\C)[C@@H](O[C@H]3C[C@H](OC)[C@@H](O[C@H]4C[C@H](OC)[C@@H](O)[C@H](C)O4)[C@H](C)O3)[C@@H](C)/C=C/C=C3\CO[C@@H]4[C@H](O)C(C)=C[C@@H](C(=O)O1)[C@]34O)O2` (tested in a mixture with another compound): the concentration at half-maximal activity (AC50) in assay [1] was 12.7 µM (active); in assay [2], 22.3 µM (active); in assay [4], 12.2 µM (active); in [5], 120 µM (active); in assay [6], 111 µM (active); in [8], 114 µM (active). Further, the half-maximal activity concentration (AC50) in assay [10] is 21.6 µM (active). In addition, the result in assay [3], in assay [7] and in assay [9] was inactive.

Take `O=S1OCC2C(CO1)C1(Cl)C(Cl)=C(Cl)C2(Cl)C1(Cl)Cl` (stereo not drawn): the call in assay [1], in assay [3], in assay [4], in assay [5], in [6] and in assay [7] was inactive. Moreover, the call in assay [8] and in assay [9] was inactive. Moreover, the AC50 in [2] is 94.4 µM (active); in assay [10], 95.3 µM (active).

For `COc1cc(OC)nc(NC(=O)NS(=O)(=O)c2cc(NC=O)ccc2C(=O)N(C)C)n1`, the compound was classed as inactive in [1], in [2], in assay [3], in assay [4], in assay [5] and in assay [6]. For the same compound, the outcome in assay [7], in assay [8], in assay [9] and in assay [10] was inactive.
